Screening results from PubChem BioAssay.
Shown are actives, neighbours in structure and some others; about 8.1% of the full set was active somewhere.
KB-V1 cytotox – qHTS assay for MDR1-selective chemotherapeutics: Primary screen using the drug-selected MDR subline cells KB-V1; KB-V1 MDR cells viability, CellTiter-Glo, 72 h; Potency, µM (titrated, usually from 46.1 µM), most hits filed as cytotoxic; 400,000 compounds, 3.4% hits; AID 1347076, 2019; also: % is scaled to controls: 0 for no effect and ±100 for the full control effect; nearly all actives have a fitted effect of over 60% in size
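KB-V1 MDR subline cells in DMEM (phenol-red free, 10% FBS) exposed to compounds in qHTS concentration series for 72 h at 37 degrees C. Viability read by CellTiter-Glo luminescence; concentration-effect curves fitted after normalization and correction.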
ELG1 DNA repair – qHTS screen for small molecules that inhibit ELG1-dependent DNA repair in human embryonic kidney (HEK293T) cells expressing luciferase-tagged ELG1; HEK293T ELG1-luciferase reporter, luminescence, 16 h; DNA damage induced by 5-fluorouridine; Potency, µM (top dose mostly 46.1 µM), for inactives: at the highest dose activity change, negative = inhibition, actives largely listed as inhibitors; 330,000 compounds, 2.3% hits; also: % is scaled to controls: 0 for no effect and ±100 for the full control effect; nearly all actives have a fitted effect of over 55% in size
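In this reporter screen, reduction of luminescence relative to DMSO vehicle indicated activity. Compounds and 5-fluorouridine were added together to 2,000 cells per well, incubated for 16 hr at 37 °C, then developed with ONE-Glo.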
SW480 rereplic – A quantitative high throughput screen for small molecules that induce DNA re-replication in SW480 colon adenocarcinoma cells | SW480 DNA re-replication, Hoechst DNA content imaging, 48 h | Potency, µM (highest dose often 46.1 µM), for inactives: top-dose re-replication activation, hits mostly activators | 340,000 compounds, 1.8% hits | AID 624297, 2012; also: % of control where 0% means no effect; nearly all actives have a fitted effect of over 55% in size
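SW480 cells exposed to compounds for 48 hr at 37 C, 5% CO2, then Hoechst-stained 40 min. Nuclear DNA content imaged by fluorescence scanning (405 nm excitation, 500-530 nm emission); re-replication scored as increased high-intensity nuclei.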
KB-3-1 cytotox – qHTS assay for MDR1-selective chemotherapeutics: Primary screen using the parental adenocarcinoma cell KB-3-1. KB-3-1 viability, CellTiter-Glo ATP luminescence, 72 h. Potency, µM (highest dose often 46.1 µM), hits mostly cytotoxic. 400,000 compounds, 1.4% hits; also: % is scaled to controls: 0 for no effect and ±100 for the full control effect; nearly all actives have a fitted effect of over 60% in size
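Using CellTiter-Glo luminescence, growth of non-resistant KB-3-1 adenocarcinoma cells is assessed 72 h after pin-tool compound addition at 37 °C. Normalized responses across the concentration series yield fitted curves.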
MCF10A rereplic – A quantitative high throughput screen for small molecules that induce DNA re-replication in MCF 10a normal breast cells; MCF 10A DNA re-replication, Hoechst nuclear intensity, 48 h; Potency, µM (top dose mostly 46.1 µM), inactives show at the top dose activity, positive = re-replication, most hits filed as activators; 350,000 compounds, 2.9% hits; AID 624296, 2012; also: % of control where 0% means no effect; nearly all actives have a fitted effect of over 50% in size
* marks the source's active call; other numbers are inactive results; i = inactive; ? = inconclusive; . = not tested or not shown; [ ] = another dose, or the depositor's remark. Calls follow the shape of the dose curve; as a rule, active = well fitted curve in the direction sought with a large enough effect; inconclusive = small, poorly fitted or top-dose-only effect, or another doubt; inactive = no such curve, though single readings can be large; an effect the other way counts as inactive or inconclusive. Potency is read from the fitted curve at half-maximal effect.

SMILES	KB-V1 cytotox	ELG1 DNA repair	SW480 rereplic	KB-3-1 cytotox	MCF10A rereplic
O=C1c2ccccc2C(=Cc2cccnc2)c2ccccc21	i	.	.	i	.
COC(=O)[C@]12CCCCC=C1N(CCc1ccc(OC)c(OC)c1)C(=O)[C@H](CC(=O)NCCCN1CCCC1=O)C2	i	.	.	i	.
COc1ccc(CCCNC(=O)C2Cc3c(-c4ccc(NC(C)=O)cc4)ccnc3O2)cc1 (stereo not drawn)	i	.	.	?	.
CCc1ccc(/C([O-])=C(/C(=S)NCCN2CCOCC2)[n+]2ccccc2)cc1	i	13%	-4%	i	6.5µM*
COc1ccccc1/C=C/c1nc(S(=O)(=O)c2ccccc2)c(N(C)C)o1	i	-7%	?	i	21µM*
COCCCC1CCN(C(=O)C2CCC(=O)N(Cc3cccc(F)c3)C2)CC1 (stereo not drawn)	i	11%	5%	i	6%
O=C(Nc1ccc(Cl)c(Cl)c1)Nc1nccs1	4.1µM*	-8%	2.3µM*	4.6µM*	13µM*
COc1ccc(S(=O)(=O)N[C@@H](C)C(=O)OCC(=O)Nc2cc3oc4ccccc4c3cc2OC)cc1	i	?	1%	i	5%
Cc1ccc(-n2nc3c(N4CCC(C(=O)NCCc5ccccc5C)CC4)nnc(C)c3c2C)cc1	?	12%	9%	?	23µM*
Cc1ccccc1NC(=O)CSCc1nc(N)nc(Nc2ccccc2C)n1	i	8%	6%	i	-5%
CC(C)C1C(c2ccccc2)NC(c2ccccc2)CC1(O)c1ccc(F)cc1 (stereo not drawn)	i	?	?	i	16µM*
COc1cccc(NC(=O)CSc2nnc(-c3cccc(OC)c3)o2)c1	i	.	.	i	.
CCn1c(SCC(=O)Nc2nc(-c3ccccc3)cs2)nnc1-c1ccccc1O	i	21µM*	-7%	?	4%
COc1ccccc1-c1nnc(Sc2nc([N+](=O)[O-])nn2C)o1	?	?	?	?	9.2µM*
O=C1c2ccccc2C(=O)c2c1ccc(C(=O)N1CCCCC1)c2NCCO	?	5%	1%	i	-2%
CCOc1ccc(S(=O)(=O)N2CCN(C(=O)c3sccc3C)CC2)cc1	i	?	-2%	i	5%
C[C@@H]1CN([C@@H](C)CO)C(=O)Cc2cc(NC(=O)Nc3ccc(C(F)(F)F)cc3)ccc2O[C@@H]1CN(C)S(=O)(=O)c1ccc(Cl)cc1	i	21µM*	6%	?	?
CCCOc1ccc(-c2nnn(CC(=O)Nc3cccc(C(=O)OC)c3)n2)cc1	13µM*	-1%	8%	i	16%
CCOc1ncccc1C(=O)NCc1ccc(OC)cc1	13µM*	-9%	8.2µM*	15µM*	?
O=C(NCc1ccccn1)C(=O)N/N=C/c1ccccc1O	i	-4%	?	i	8%
CN1c2ccccc2C(=O)NC1c1ccc(Cl)cc1 (stereo not drawn)	i	?	37%	i	2%
CC(C)NC(=O)CSc1nnc(-c2ccc(C(C)(C)C)cc2)n1C	26µM*	6%	-21%	i	?
c1ccc(N(c2ccccc2)c2nc(N3CCCC3)nc(-n3ccnc3)n2)cc1	i	?	?	i	3.7µM*
CC(C)n1c(NCCc2ccccc2)nc2c1c(=O)n(C)c(=O)n2C	?	18µM*	13%	?	16%
CC(=O)c1ccc(NC(=O)Nc2cccc3ccccc23)cc1	i	?	?	i	?
SMILES	KB-V1 cytotox	ELG1 DNA repair	SW480 rereplic	KB-3-1 cytotox	MCF10A rereplic
OCc1ccccc1SSc1ccccc1CO	?	.	?	?	18µM*
Cc1ccccc1N(C(=O)Cc1ccsc1)C(C(=O)NC1CCCCC1)c1ccc(F)cc1 (stereo not drawn)	i	1%	17%	i	?
Cc1nc(CSc2ccc(Cl)cc2)cc(NCc2ccccc2)n1	?	21%	1%	i	8%
COc1ccc(Cl)cc1N1C(=O)/C(=C\c2sccc2C)N=C1SCC(=O)NC1CC1	21µM*	16µM*	10%	i	-3%
O=C(N/N=C/c1ccccc1[N+](=O)[O-])c1cccs1	i	?	-6%	i	1%
CCOC(=O)CC(=O)CSc1nc(-c2ccc3c(c2)OCO3)cc(C(F)(F)F)c1C#N	i	4%	?	i	6.3µM*
CCc1ccc(NC(=O)CSc2nc3cc(C(=O)OC)ccc3c(=O)n2Cc2ccco2)cc1	i	?	17%	i	-182%[0.0737 µM]
Cc1ccccc1NC(=O)c1sc(NC(=O)C2CC2)nc1C	i	-2%	-2%	i	14%
C=CCn1c(N)nc2ccccc21	i	-7%	-3%	i	0%
CCOc1ccccc1OCCN[C@H](C)Cc1ccc(OC)c(S(N)(=O)=O)c1	.	.	3%	.	6%
CN1CCN(S(=O)(=O)c2cccc(C(=O)Oc3ccc(C(C)(C)C)cc3)c2)CC1	i	19%	3%	i	0%
CCCc1cc(=O)[nH]c(SCC(=O)c2cc(C)n(CC3CCCO3)c2C)n1 (stereo not drawn)	i	-21%	-3%	i	13%
COc1ccc2c(c1)c[n+](C)c1c3cc(OC)c(OC)cc3ccc21	i	.	.	2.9µM*	.
COc1ccccc1C1(CCNC(C)c2cccs2)CCOC(C(C)C)C1 (stereo not drawn)	?	?	14%	i	?
NNC(=O)COc1ncn(-c2ccccc2)n1	?	.	-11%	i	18%
O=C(NC(=S)N1CCN(c2ccc(C(F)(F)F)cc2[N+](=O)[O-])CC1)c1cccs1	15µM*	-4%	12%	i	?
CCc1ccc(Oc2cc(Cl)nc(N)n2)cc1	i	?	-2%	i	?
COc1cccc(C2=CC(=O)C[C@H](c3ccc4c(c3)OCO4)C2)c1	i	?	-3%	i	19%
Cc1c(C(=O)N2CCN(Cc3ccc4c(c3)OCO4)CC2)sc2ncnc(N3CCN(c4ccccc4F)CC3)c12	i	6.5µM*	12%	?	-4%
Cc1cc(NC(=O)CC#N)n(-c2nc3ccccc3[nH]2)n1	i	12µM*	?	i	18%
Cc1cccc2cc(CN(Cc3cccs3)Cc3nnnn3Cc3ccccc3)c(=O)[nH]c12	i	18µM*	1%	i	18%
N#C/C(=C\c1cccn1-c1ccccc1)C(=O)NC1CCCCC1	4.6µM*	?	?	5.8µM*	0%
COc1cc(/C=C(/C#N)c2nc3ccccc3[nH]2)ccc1OCC(=O)Nc1ccccc1C	1.8µM*	6%	27%	?	18µM*
